hgDAF12 agonist: hgDAF-12 agonism, primary luciferase screen | activation, % at 6.8 µM | AID 687014 | HEK293 GAL4-hgDAF12 UAS-luciferase reporter, agonist luminescence; normalized to butyrate control | 1.8% of 370,000 active;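 active = activation above a cutoff set at the mean of all screened compounds plus 3 SD, cut at about 10% in these data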;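 also: 0% = DMSO wells and 100% = sodium butyrate wells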
hcDAF12 agonist: activators of H. contortus DAF-12 nuclear receptor. HEK293 hcDAF-12 lit1-tk-luc reporter, luminescence; 0% DMSO, 100% Δ7-dafachronic acid. activation, % at 6.8 µM. 1.4% of 370,000 active. AID 652067;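 active = activation above the mean of all tested compounds plus 3 SD, cut at about 5.5% in these data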;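 also: 100% = response to 3 µM Δ7-dafachronic acid high control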
SMARCA2 activ: activators of SMARCA2 function. AID 652017. activation, % at 9.1 µM. 1% of 370,000 active. MG213 cells, MMTV-luciferase reporter, dexamethasone, overnight; in the data active = activation above about 7.8%;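 also: 0% = vehicle wells and 100% = reference activator wells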
DAX1 inh-1: DAX1 (NR0B1) inhibition, primary screen. HEK293T StAR-luciferase reporter, SF-1/DAX-1 repression relief. inhibition, % at 6.8 µM. 1.1% of 370,000 active;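 active = inhibition above the mean over all tested compounds plus 3 SD, cut at about 3.6% in these data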;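 also: 0% = DAX-1 cells with DMSO and 100% = cells lacking DAX-1 with DMSO; higher inhibition means more luminescence from relief of DAX-1 repression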
DAX1 inh-2: NR0B1 (DAX1) inhibition; P51843; HEK293 Gal4-DAX1 luciferase reporter, luminescence; inhibition, % at 6.75 µM; 0.99% of 340,000 active;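 active = inhibition above the mean over all tested compounds plus 3 SD, cut at about 4.2% in these data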;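 also: 0% = DAX1-transfected cells with DMSO and 100% = empty-vector control cells with DMSO; inhibition shows as a rise in luminescence from relieved DAX1 repression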
Target sequence (P51843 207-470 limits assumed): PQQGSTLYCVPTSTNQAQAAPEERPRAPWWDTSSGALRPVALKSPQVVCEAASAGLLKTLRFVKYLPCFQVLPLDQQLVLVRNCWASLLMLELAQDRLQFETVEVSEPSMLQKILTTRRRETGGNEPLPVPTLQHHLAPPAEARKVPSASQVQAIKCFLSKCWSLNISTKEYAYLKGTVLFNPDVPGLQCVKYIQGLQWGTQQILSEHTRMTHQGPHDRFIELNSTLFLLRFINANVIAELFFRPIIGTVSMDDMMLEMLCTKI
ssDAF-12 act: S. stercoralis DAF-12 activation, primary screen; HEK293 ssDAF-12/GRIP1 lit1-tk-luc reporter, luminescence; % of 3 µM dafachronic acid response; activation, % at 6.8 µM; 1% of 370,000 active;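 active = activation above the mean over all tested compounds plus 3 SD, cut at about 0.9% in these data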;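 also: 0% = DMSO-only wells and 100% = 3 µM delta7-dafachronic acid wells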
Starred values were filed as active, the others as inactive; . = no result shown. Only some compounds are listed: those with a hit (about 4.8% of all), similar ones and a draw of the others.

SMILES	hgDAF12 agonist	hcDAF12 agonist	SMARCA2 activ	DAX1 inh-1	DAX1 inh-2	ssDAF-12 act
O=C(Nc1ccc(C(=O)N2CCCCC2)cc1)[C@H]1O[C@@H](n2ccc(=O)[nH]c2=O)[C@H](O)[C@@H]1O	1	1	-5	3.7*	.	-1
CCCCN1C(=O)C(=O)N(CC(=O)N2CCN(c3ccccc3)CC2)C1=O	4	-1	0	2	0	0
Nc1nc(Nc2ccc(Cl)cc2)nc(NCCO)c1[N+](=O)[O-]	-1	1	0	-1	.	-1
O=S1(=O)c2ccc(N3CCSCC3)cc2Oc2ccccc2CN1Cc1cn(Cc2ccc(Cl)cc2)nn1	-2	-1	-1	-1	.	-2
CCOc1ccc(-n2c(SCC(=O)c3ccc4ccccc4c3)nnc2-c2ccc(OC)cc2)cc1	0	0	1	0	.	-1
C[C@]12C(=O)N(c3ccc(Br)cc3)C(=O)N1[C@H]1c3ccccc3OC[C@@H]1[C@H]2c1ccccc1	2	5.8*	-1	-1	0	-1
Cc1cccc(NC(=O)CN2C(=O)N/C(=C/c3cc(C)n(-c4cccnc4)c3C)C2=O)c1	-3	-1	1	0	6.6*	-1
COC(=O)c1ccc(Cn2ccc3ccc(-c4ccc5ccn(Cc6ccc(C(=O)OC)cc6)c5c4)cc32)cc1	0	-1	-2	-1	.	-1
CN1CCc2c(sc(/N=C/c3c[nH]c4ccccc34)c2C(N)=O)C1	3	5.9*	-3	0	.	0
O=C(Nc1ccc2c(c1)OCO2)c1c(Cl)nc2sccn12	9	5.9*	5	2	3	0
COC(=O)[C@H]1C[C@@]2(c3ccccc3)c3ccccc3N(S(=O)(=O)c3ccccc3)[C@H]2N1	9	-2	0	-1	.	-1
Cc1ccccc1NC(=O)c1cnn(-c2ccccc2)c1C	12*	1	3	1	4	1
Cc1cn2c(=O)c3ncn(C4OC(CO)C(O)C4O)c3n(C)c2n1 (stereo unspecified)	0	-2	0	0	.	-2
COc1ccc(NC2=Nc3ccccc3CC2)cc1	11*	3	6	3	2	0
COc1cccc(CN2CC(C(=O)N3CCN(C(C)C)CC3)CCC2=O)c1 (stereo unspecified)	1	-1	-2	0	4.6*	-1
COc1ccc(C(CNC(=O)c2oc3ccc(Br)cc3c2C)N2CCCCC2)cc1 (stereo unspecified)	3	-1	-2	1	-1	-1
COC(=O)/C(=C/c1cn(C(C)=O)c2ccccc12)[N+](=O)[O-]	4	5.7*	1	0	.	0
COC(=O)[C@]12C[C@H](CC(=O)NCCCN3CCCC3=O)C(=O)N(Cc3cccc4ccccc34)C1=C[C@H](C(C)(C)C)O[C@@H]2C	-1	0	-3	0	.	-1
COC(=O)/C=C1\OC(C)c2ccccc21 (stereo unspecified)	-3	3	4	1	.	1.2*
CS(=O)(=O)N(CC(=O)Nc1ccccc1-c1ccccc1)c1ccccc1	-1	0	-5	0	0	-1
O=S1(=O)c2ccc(N3CCSCC3)cc2Oc2ccccc2CN1Cc1cn(Cc2ccc(F)cc2)nn1	-3	-1	7	-1	.	-1
COC(=O)c1ccc2nc(-c3ccc(C)cc3)c(Cc3cccc(F)c3)n2c1	2	1	7.9*	0	.	-1
COCCN=C1S/C(=C\c2cc(C)n(-c3ccc(F)cc3F)c2C)C(=O)N1C	4	5.7*	.	.	.	0
CCOC(=O)c1sc2nc3c(cc2c1N)COC(C(C)C)C3 (stereo unspecified)	3	0	1	2	4.3*	-1
CCOc1ccc(S(=O)(=O)N2CC(=O)Nc3ccccc32)cc1C#N	2	-1	-2	0	4.3*	-1
SMILES	hgDAF12 agonist	hcDAF12 agonist	SMARCA2 activ	DAX1 inh-1	DAX1 inh-2	ssDAF-12 act
O=C(NCc1ccccc1)C1(C(=O)C2CC2)CC(c2ccccn2)=NO1 (stereo unspecified)	2	1	-4	1	.	0
COc1ccc(C(=O)CSc2nnc(-c3n[nH]c4c3CCC4)n2N)cc1OC	-10	-2	5	-1	.	-1
N#CCC[C@@H]1CC[C@]2(CCCN(C(=O)c3cccnc3)C2)O1	4	-1	-4	1	.	-1
Cc1ccc(C(=O)Nc2nc(=O)n(C)s2)cc1	6	5	4	1	5.6*	-1
Cc1cccc(NC(=O)C(=O)NCC2CCCO2)c1 (stereo unspecified)	13*	3	2	3.8*	0	-1
COc1ccc2[nH]cc(C(=O)CN3CCCC(C)C3)c2c1 (stereo unspecified)	3	0	0	0	-1	-1
COc1ccc(OC)c(NC(=O)CSc2nncc(=O)n2N)c1	-1	-1	-2	1	0	0.9*
Cc1cccc(CCNc2nc3ccc(C)cc3n3cnnc23)c1	1	0	2	0	5.0*	-2
COC(=O)C1CCC(CNC(=O)C(Cc2ccc3c(c2)OCO3)NC(C)=O)CC1 (stereo unspecified)	2	-3	-4	0	.	-1
CN(C(=O)c1ccccc1Cl)c1ccccc1C(=O)NCc1ccccc1	3	0	0	4.1*	0	-1
O=C(NC1CCCCCCC1O)c1ccccc1 (stereo unspecified)	6	0	4	0	0	0
COc1ccccc1N/N=C(\C#N)C(=N)N1CCOCC1	-2	-1	0	1	1	-1
COc1ccc(Br)cc1S(=O)(=O)NCCN1CCOCC1	4	-1	0	1	4.5*	-1
O=C(CCSc1ccccc1)N1CCN(c2ccccc2)CC1	12*	2	6	3	3	0
O=C(O)c1ccc(NC2=C(Cl)C(=O)c3ccccc3C2=O)cc1	2	6.7*	2	0	3	0.9*
C[C@@H]1CN(Cc2nnnn2CC(=O)NCCCn2cccn2)C[C@H](C)O1	0	0	7.9*	0	0	-1
c1cnc(Sc2ccc3nnnn3n2)nc1	2	-1	0	-1	1	1.3*
O=C(OC12CCCN(C1)/C(=C/c1ccncc1)C2)C1CCCCC1 (stereo unspecified)	-5	-5	-6	-4	.	-2
CCN=C1NC(c2ccc(C(F)(F)F)cc2)C(C(=O)OC)=C(C)N1Cc1ccccc1C(F)(F)F (stereo unspecified)	-1	0	-2	1	.	-1
O=C(CNC(=S)N(Cc1ccccc1)Cc1cccs1)NCc1ccc(F)cc1	-4	6.4*	-4	-1	-1	-2

Source: PubChem BioAssay (The Scripps Research Institute Molecular Screening Center)
